# Bioassay records (PubChem BioAssay)
# Rows were chosen to be rich in hits. Some 21% of all compounds tested hit in one or more screens of this group.
# Pf growth 96h: P. falciparum growth inhibition at 96 hours; P. falciparum luciferase reporter growth, 96 h; Potency, µM (top dose mostly 28.7 µM), usual class: inhibitors; actives 6.9% (n = 320,000); AID 504834
#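 Cell-based qHTS: luciferase-tagged P. falciparum in erythrocytes (2% hematocrit, 0.05% parasitemia final) incubated with compounds for 96 hours, 37 C, 5% CO2; luciferase detection reagent then added and luminescence measured.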
# CHX counter: counter-screen for Shiga toxin inhibitors: cycloheximide protein synthesis inhibition; cell reporter, cycloheximide protein synthesis inhibition counterscreen; max response, %; actives 12% (n = 300,000); in the data active = max response mostly above about 13%, no sharp cut-off; inactive = mostly below about 14%; note: read at 38.3 µM for the half of the compounds with a filed dose
# HCV inhibitor: blocks hepatitis C virus; Huh7.5.1 HCVcc-Cre infection, luciferase reporter, 44 h; Potency, µM (highest dose often 41.8 µM), actives largely listed as inhibitors; actives 3.4% (n = 340,000)
#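 Cells seeded at 1,000/well and cultured 4 h, then compounds added followed by HCVcc-Cre virus (~0.5 moi). After 44 h further culture, luciferase substrate was added, plates held 15 min at room temperature, and luminescence read for 15 sec.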
# Pf growth 48h: inhibits P. falciparum growth in the first generation, 48 h. P. falciparum luciferase growth in erythrocytes, 48 h. Potency, µM (titrated, usually from 28.7 µM), hits mostly inhibitors. actives 5.9% (n = 310,000)
#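 Read-out is firefly luciferase luminescence from an integrated reporter in P. falciparum, so falling signal marks reduced parasite growth. Infected erythrocytes were at 2% hematocrit and 0.1% parasitemia (final) in Albumax-supplemented RPMI 1640.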
# Shiga inhibitor: Shiga toxin inhibition | actives 9.2% (n = 290,000) | Vero cells, Shiga toxin protein synthesis inhibition reporter | AID 2315 | inhibition, % at 38.7 µM; in the data active = inhibition mostly above about 28%, no sharp cut-off; inactive = mostly below about 43%
# AMA1 RON2 block: inhibitors of Plasmodium falciparum AMA1-RON2 interaction | AlphaScreen AMA1-biotinylated RON2 peptide binding | Potency, µM (doses to about 58.2 µM), actives largely listed as inhibitors | actives 0.2% (n = 360,000); note: nearly all actives have a fitted effect of over 45% in size
#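 AMA1 (3D7) with his tag at 25 nM final met compounds first, then biotinylated RON2 peptide at 25 nM; detection used donor plus acceptor beads, 10 µg/mL apiece, read by AlphaScreen after 30 min at room temperature.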
# A number is an active result; – = inactive; ? = inconclusive; · = no result given; + = active, no number. Unless noted, calls come from the whole dose curve; as a rule, active = well fitted curve in the direction sought with a large enough effect; inconclusive = small, poorly fitted or top-dose-only effect, or another doubt; inactive = no such curve, though single readings can be large; an effect the other way counts as inactive or inconclusive.
SMILES,Pf growth 96h,CHX counter,HCV inhibitor,Pf growth 48h,Shiga inhibitor,AMA1 RON2 block
CC(C)C(Nc1ncnc2c1oc1ccccc12)C(=O)O (configuration not stated),4.7µM,–,–,–,–,–
O=C(/C=C/c1ccccc1F)c1cccc([N+](=O)[O-])c1,–,–,–,–,+,–
O=C(Nc1cc(S(=O)(=O)N2CCCC2)ccc1Cl)c1cc(F)c(F)c(F)c1F,·,·,?,·,·,–
COc1cc2nc(SCc3c(C)noc3C)n(CCC3=CCCCC3)c(=O)c2cc1OC,1.7µM,–,–,?,–,–
Cc1c(Cl)cccc1NC(=O)[C@@H](NC(=O)c1ccccc1Cl)C(C)C,?,–,–,–,–,–
COCCN(CC(=O)Nc1cc(Cl)ccc1-n1cncn1)Cc1nc2ccccc2c(=O)[nH]1,–,·,–,–,·,–
CCOC(=O)c1[nH]c(C)c(C(=O)NC2CCCC2)c1C,–,–,–,·,–,–
C[C@H](CO)N1C[C@H](C)[C@@H](CN(C)C(=O)Nc2ccc(C(F)(F)F)cc2)Oc2c(NC(=O)Nc3ccccc3)cccc2C1=O,·,·,–,·,·,–
CCN(CC)CCCCCCCCOC(=O)c1cc(OC)c(OC)c(OC)c1,10µM,·,0.56µM,9.3µM,·,–
O=C(O)c1ccc(Nc2nc(-c3cc4ccccc4oc3=O)cs2)cc1O,–,–,–,–,–,–
CCN1C(=O)c2ccc(C(=O)Nc3nccs3)cc2C1=O,–,12,–,–,31,–
CC(=O)Nc1cccc(OCC(O)Cn2cnc3ccccc32)c1 (configuration not stated),–,–,–,–,–,–
Cn1c(Cl)c(/C=N/OC(=O)c2ccccc2Cl)c2ccccc21,–,14,?,–,–,–
Cn1c(CC(=O)Nc2ccccc2)c(Sc2ccccc2)c2ccccc21,8.3µM,–,–,?,–,–
O=C(OCC#CCSc1nc2ccccc2o1)c1ccco1,–,13.3,–,–,30.8,–
